Measurements: PubChem BioAssay AID1159580 (chemical genetic matrix, 2015)
Where “and” joins values, the source holds several entries; their conditions need not be identical. Identical values can stand only once. Out of some 5,500 compounds screened, about 2,000 (36%) were called active. Not shown: some 18% with an inconclusive outcome. Rule as the data show it: active = normalized growth mostly below about 0.91 (no sharp cut-off); inconclusive = no clear call, values can overlap the other calls; inactive = mostly above about 0.92. The list shows a part of the results.

Experiment: chemical genetic growth profiling, strain panel (AID 1159580);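 also: tested at 20 µM; growth read once vehicle control cultures reached saturation at 30 °C; 1 = growth at the plate median or of vehicle wells; lower values mean less growth of the strain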
Conditions: S. cerevisiae deletion strains, growth OD

Measured: normalized growth

CCC(C)(C)C(=O)O[C@H]1C[C@@H](C)C=C2C=C[C@H](C)[C@H](CC[C@@H]3C[C@@H](O)CC(=O)O3)[C@H]21
inactive: locus YAL013W, strain DEP1, stronger effect = lower value 0.99 | locus YAL030W, strain snc1, stronger effect = lower value 1.01 | locus YBR009C, strain hhf1, stronger effect = lower value 0.912 | locus YBR021W, strain FUR4, stronger effect = lower value 0.861 | locus YBR171W, strain sec66, stronger effect = lower value 0.998 | locus YBR229C, strain ROT2, stronger effect = lower value 1.01 | locus YCL011C, strain gbp2, stronger effect = lower value 0.944 | locus YCL029C, strain bik1, stronger effect = lower value 1.04 | locus YCL061C, strain MRC1, stronger effect = lower value 1.01 | locus YCL069W, strain vba3, stronger effect = lower value 0.955 | locus YCR088W, strain abp1, stronger effect = lower value 1.02 | locus YDL005C, strain med2, stronger effect = lower value 1.02 | locus YDL035C, strain GPR1, stronger effect = lower value 0.97 | locus YDL040C, strain nat1, stronger effect = lower value 0.997 | locus YDL074C, strain BRE1, stronger effect = lower value 0.866 | locus YDL101C, strain DUN1, stronger effect = lower value 0.98 | locus YDL134C, strain PPH21, stronger effect = lower value 1.01 | locus YDL185W, strain tfp1, stronger effect = lower value 0.955 | locus YDL192W, strain arf1, stronger effect = lower value 1.02 | locus YDR001C, strain nth1, stronger effect = lower value 1.02 | locus YDR069C, strain doa4, stronger effect = lower value 1 | locus YDR101C, strain arx1, stronger effect = lower value 1.04 | locus YDR150W, strain NUM1, stronger effect = lower value 1.01 | locus YDR159W, strain sac3, stronger effect = lower value 0.93 | locus YDR162C, strain NBP2, stronger effect = lower value 0.937 | locus YDR195W, strain ref2 1.01 | locus YDR297W, strain sur2, stronger effect = lower value 0.999 | locus YDR318W, strain mcm21, stronger effect = lower value 1 | locus YDR334W, strain swr1, stronger effect = lower value 0.941 | locus YDR335W, strain msn5, stronger effect = lower value 0.979 | locus YDR388W, stronger effect = lower value 1.02 | locus YDR502C, strain sam2, stronger effect = lower value 1.02 | locus YEL003W, strain gim4, stronger effect = lower value 0.973 | locus YEL037C, strain rad23, stronger effect = lower value 1 | locus YEL061C, strain CIN8 (second series), stronger effect = lower value 0.988 | locus YEL061C, strain CIN8, stronger effect = lower value 0.995 | locus YER016W, strain bim1, stronger effect = lower value 0.953 | locus YER110C, stronger effect = lower value 1.04 | locus YER111C, strain swi4, stronger effect = lower value 1.01 | locus YER155C, strain BEM2 (second series), stronger effect = lower value 1 | locus YER155C, strain BEM2, stronger effect = lower value 0.996 | locus YER167W, strain BCK2, stronger effect = lower value 0.982 | locus YFR010W, strain ubp6, stronger effect = lower value 0.973 | locus YGL078C, strain dbp3, stronger effect = lower value 1.03 | locus YGL086W, strain mad1, stronger effect = lower value 0.991 | locus YGL167C, strain pmr1, stronger effect = lower value 1.01 | locus YGL173C, strain kem1, stronger effect = lower value 0.997 | locus YGL227W, strain vid30, stronger effect = lower value 1.02 | locus YGL240W, strain doc1, stronger effect = lower value 1.03 | locus YGL248W, strain PDE1, stronger effect = lower value 1.01 | locus YGR078C, strain PAC10, stronger effect = lower value 0.966 | locus YGR135W, strain pre9, stronger effect = lower value 1.01 | locus YGR252W, strain gcn5, stronger effect = lower value 0.983 | locus YHR013C, strain ard1, stronger effect = lower value 0.912 | locus YHR030C, strain SLT2, stronger effect = lower value 1.02 and 0.921 | locus YHR079C, strain IRE1 (second series), stronger effect = lower value 1.03 | locus YHR079C, strain IRE1, stronger effect = lower value 0.948 | locus YHR094C, strain hxt1, stronger effect = lower value 1.03 | locus YHR129C, strain ARP1, stronger effect = lower value 1.02 | locus YHR200W, strain rpn10, stronger effect = lower value 1.03 | locus YIL066C, strain RNR3, stronger effect = lower value 0.992 | locus YIL073C, strain SPO22, stronger effect = lower value 0.902 | locus YIL125W, strain kgd1, stronger effect = lower value 1.04 | locus YIR030C, strain dcg1, stronger effect = lower value 1.05 | locus YJL092W, strain hpr5, stronger effect = lower value 1.01 | locus YJL095W, strain BCK1 (second series), stronger effect = lower value 0.951 | locus YJL095W, strain BCK1, stronger effect = lower value 0.893 and 0.915 | locus YJL115W, strain asf1, stronger effect = lower value 1.02 | locus YJL129C, strain trk1, stronger effect = lower value 0.934 | locus YJL134W, strain LCB3, stronger effect = lower value 1.01 | locus YJL154C, strain vps35, stronger effect = lower value 1.01 | locus YJL164C, strain tpk1, stronger effect = lower value 0.919 | locus YJL166W, strain qcr8, stronger effect = lower value 0.955 | locus YJL168C, strain set2, stronger effect = lower value 1.02 | locus YJL187C, strain SWE1 (second series), stronger effect = lower value 0.995 | locus YJL187C, strain SWE1, stronger effect = lower value 0.976 | locus YJR043C, strain POL32, stronger effect = lower value 1.01 | locus YJR066W, strain TOR1, stronger effect = lower value 0.84
active: locus YAL021C, strain ccr4, stronger effect = lower value 0.703 | locus YAL026C, strain drs2, stronger effect = lower value 0.828 | locus YBL061C, strain skt5, stronger effect = lower value 0.855 | locus YBR023C, strain chs3, stronger effect = lower value 0.841 | locus YBR231C, strain swc5, stronger effect = lower value 0.776 | locus YBR279W, strain paf1, stronger effect = lower value 0.851 | locus YCL016C, strain dcc1, stronger effect = lower value 0.909 | locus YDR137W, strain rgp1, stronger effect = lower value 1.35 [resistant] | locus YDR392W, strain spt3, stronger effect = lower value 0.528 | locus YER015W, strain faa2, stronger effect = lower value 0.842 | locus YGL253W, strain hxk2, stronger effect = lower value 0.787 | locus YGR229C, strain SMI1, stronger effect = lower value 0.783 | locus YHR027C, strain rpn1, stronger effect = lower value 0.875 | locus YHR142W, strain chs7, stronger effect = lower value 0.79
